The list is not random: actives were taken first. Their share in the collection is about 15%.
TDP1 cell CPT – growth inhibition of DT40 Tdp1-/-;hTDP1 cells with camptothecin (screen for TDP1 inhibitors); chicken DT40 Tdp1-/-;hTDP1 cells + 20 nM CPT, ATP luminescence, 48 h; Potency, µM (titrated, usually from 46.2 µM), for the others: at the highest dose activity change, negative = growth inhibition, usual class: inhibitors; 420,000 compounds, 12% hits; further: nearly all actives have a fitted effect of over 55% in size
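Chicken DT40 Tdp1-/- cells stably complemented with human TDP1 were seeded at 400 cells/well in medium containing 20 nM camptothecin, exposed to pin-transferred compounds, and grown at 37 °C for at least 48 hr. Viability was read as ATP luminescence.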
RORg inh – blocks mouse ROR gamma transcriptional activity | AID 2551 | Potency, µM (top dose mostly 53.6 µM), for the others: top-dose activity change, negative = inhibition, most hits filed as inhibitors | 310,000 compounds, 5.4% hits | P51450 | Drosophila S2 Gal4-RORgamma UAS-luciferase reporter, 20 h; further: nearly all actives have a fitted effect of over 60% in size
Target sequence (P51450 whole entry, looked up, the tested form may be a part): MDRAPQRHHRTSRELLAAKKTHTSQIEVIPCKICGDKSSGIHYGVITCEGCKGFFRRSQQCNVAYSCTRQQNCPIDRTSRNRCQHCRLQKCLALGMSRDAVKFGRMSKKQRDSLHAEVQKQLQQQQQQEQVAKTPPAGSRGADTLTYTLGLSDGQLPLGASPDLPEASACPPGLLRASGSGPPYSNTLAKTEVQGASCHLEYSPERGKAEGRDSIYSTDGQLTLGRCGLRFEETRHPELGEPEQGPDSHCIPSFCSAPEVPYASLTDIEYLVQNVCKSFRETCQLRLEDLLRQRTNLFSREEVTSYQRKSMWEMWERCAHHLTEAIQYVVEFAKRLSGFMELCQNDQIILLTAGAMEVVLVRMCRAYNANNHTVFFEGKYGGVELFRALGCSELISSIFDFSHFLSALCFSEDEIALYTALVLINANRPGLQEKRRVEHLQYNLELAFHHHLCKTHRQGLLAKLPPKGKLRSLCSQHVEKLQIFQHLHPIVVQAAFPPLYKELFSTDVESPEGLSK
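Luciferase reporter read in Schneider cells carrying Gal4-RORγ (mouse) and UAS-Photinus luciferase; cells given compound 1 h before 700 uM copper sulfate induction, then incubated 20 h at ambient temperature.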
ELG1 DNA repair – ELG1-dependent DNA repair inhibition; Potency, µM (highest dose often 46.1 µM), for the others: top-dose activity change, negative = inhibition, most hits filed as inhibitors; 330,000 compounds, 2.3% hits; HEK293T ELG1-luciferase reporter, luminescence, 16 h; DNA damage induced by 5-fluorouridine; AID 504467; further: nearly all actives have a fitted effect of over 55% in size
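Step one: seed 2,000 cells per well. Step two: pin-transfer compound or DMSO alongside 5-fluorouridine. Step three: incubate 16 hr, 37 °C, 5% CO2. Step four: add ONE-Glo, wait 30 min, read luminescence.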
12-LOX inh – blocks human arachidonate 12S-lipoxygenase; P18054; purified 12hLO, xylenol orange hydroperoxide absorbance; Potency, µM (titrated, usually from 108 µM), inactives show at the highest dose activity change, negative = inhibition, actives largely listed as inhibitors; 580,000 compounds, 1.1% hits; AID 1671190
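Purified human 12hLO (150 nM final) in 25 mM Hepes, 0.01% Triton X-100, pH 7.0 was preincubated 15 min at room temperature with compound. Then 40 uM arachidonic acid was added, 30 min. Hydroperoxide was read by Fe-XO absorbance ratio 573/405 nm.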
VP16 counter – Gal4-VP16 reporter inhibition counter-screen; Drosophila S2 Gal4-VP16 UAS-luciferase, luminescence, 20 h; Potency, µM (highest dose often 53.6 µM), inactives show top-dose activity, negative = inhibition, hits mostly inhibitors; 310,000 compounds, 3.5% hits;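 further: Gal4-VP16 expression switched on by copper sulfate through the metallothionein promoter; nearly all actives have a fitted effect of over 50% in size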
TDP1 cell noCPT – qHTS for Inhibitors of human tyrosyl-DNA phosphodiesterase 1 (TDP1): qHTS in cells in absence of CPT | DT40 Tdp1-/- hTDP1 cells, no CPT, ATP luminescence, 48 h | Potency, µM (series often up to 46.2 µM), inactives show at the top dose activity change, negative = growth inhibition, usual class: inhibitors | 420,000 compounds, 15% hits; further: nearly all actives have a fitted effect of over 55% in size
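Camptothecin absent (DMSO only). Human TDP1-complemented DT40 knockout cells, 400 cells/well, 37 °C for minimum 48 hr; ATP measured via CellTiter-Glo, 30 min dark incubation, luminescence.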
The depositor's hits bear a star; ? = inconclusive; nt = no result given; ! = not confirmed by another sample; [ ] = dose if it differs, or a comment. The call rests on the fitted dose curve; in most records, active means well fitted curve in the direction sought with a large enough effect; inconclusive means small, poorly fitted or top-dose-only effect, or another doubt; inactive means no such curve, though single readings can be large; an effect the other way counts as inactive or inconclusive. On the % scale 0 is the no-effect control and ±100 the full control effect; potency means the concentration at half of the fitted maximal effect.

SMILES	TDP1 cell CPT	RORg inh	ELG1 DNA repair	12-LOX inh	VP16 counter	TDP1 cell noCPT
Cc1cc(-c2ccc(C(C)C)c(S(=O)(=O)N3CCN(c4ccccn4)CC3)c2)on1	18µM*	1%	16µM*	12%	3%	21µM*
O=C(NC1CCCCC1)C1CN(C(=O)c2ccc(Cl)s2)CC12CCOCC2 (stereo not given)	nt	nt	nt	-12%	nt	nt
O=C(c1ccccc1)N1CCC2(CC1)C(=NC1CCCCC1)NC(=O)N2c1cc(F)cc(F)c1	nt	nt	nt	3%[6.33 µM]	nt	nt
CCOc1ccc(CCNC(=O)c2ccc(CS(=O)Cc3ccc(Cl)cc3)o2)cc1 (stereo not given)	16µM*	?	-1%	-9%	-5%	?
COc1ccc(CCC(C)NCC2CCCCC2)cc1 (stereo not given)	?	?	2%	-26%	-2%	18µM*
CCOC(=O)c1cccc(NC(=O)CCc2c(C)nn(-c3ccc(N4CCCCC4)nn3)c2C)c1	?	nt	nt	-7%	nt	23µM*
CCn1cc2nc(SCc3cc(C)ccc3C)n(CCc3ccccc3)c(=O)c2n1	21µM*	nt	nt	-18%	nt	18µM*
CC(OC(=O)c1n[nH]c(=O)c2ccccc12)C(=O)Nc1cc(F)ccc1F (stereo not given)	nt	nt	nt	-22%	nt	nt
Cc1ccc(N2CCOCC2)c2c1C(=O)c1ccccc1C2=O	?	-7%	?	-6%	-18%	16µM*
Cc1ccc(-c2noc(-c3cc4cc(Cl)ccc4oc3=O)n2)cc1	nt	nt	nt	-16%	nt	nt
Cc1cc(NC(=O)c2ccccc2Cl)ccc1NC(=O)c1ccccc1Cl	-7%	-3%[1.91 µM]	7%	21%	?	-5%
O=C(CCC(=O)N/N=C/c1ccccc1O)NCc1ccccc1	?	20µM*	-12%	-12%	-24%	?
O=C(NCc1cc2n(n1)CCN(C1CCCCC1)C2)Nc1cccc(F)c1	nt	nt	nt	7%	nt	nt
COc1ccc(N(C(=O)c2ccco2)C(C(=O)NC2CCCCC2)c2ccccc2)cc1 (stereo not given)	16µM*	nt	nt	11%	nt	26µM*
N/C(=N\OC(=O)CC(c1ccccc1)c1ccccc1)c1cccnc1	12µM*	-20%	-7%	-3%	?	?
COc1cccc(C2C(C(=O)Nc3ccc(Cl)cc3)=C(C)Nc3c(C(=O)Nc4ccccc4)cnn32)c1OC (stereo not given)	23µM*	nt	nt	0%	nt	?
C=CC[n+]1c(-c2ccc(Cl)cc2Cl)csc1Nc1c(C)n(C)n(-c2ccccc2)c1=O	5.2µM*	?	?	?	-12%[10 µM]	3.7µM*
COc1ccccc1NC(=O)C1=C(C)NC2=C(C(=O)CC(c3ccc(OC)c(OC)c3)C2)C1c1coc2ccccc2c1=O (stereo not given)	?	?	10µM*	-26%	-1%	?
COc1ccc(/C=C/c2ccnc3ccccc23)c(OC)c1	22µM*	nt	nt	nt	nt	18µM*
NC(=S)N/N=C/c1c[nH]c2ccc(OCc3ccccc3)cc12	?	5µM*	?	nt	4.5µM*	?
COc1ccc(CNC(=O)c2cccc(S(=O)(=O)N3CCN(C)CC3)c2)cc1	13%	-15%	2%	-7%	-3%	-8%
COC(=O)C(NC=O)C(O)(C#Cc1ccccc1)C(F)(F)F (stereo not given)	nt	nt	nt	-25%	nt	nt
COc1cccc(C2=NN(C(=O)c3cccs3)C(c3ccc4nccnc4c3)C2)c1 (stereo not given)	nt	nt	nt	-3%	nt	nt
CCc1ccc(OCc2n[nH]c(=S)n2Cc2ccccc2)cc1	?	-2%	3%	?	-2%	?
O=C(CN(c1ccccc1F)S(=O)(=O)c1ccccc1)NCCN1CCOCC1	nt	nt	nt	18%	nt	nt
CCOC(=O)c1oc2c(c1C)C(=O)CSC2	nt	nt	nt	10%	nt	nt

Screens: PubChem, National Center for Advancing Translational Sciences (NCATS)
